Activity calls are given as the source filed them. Unless noted, how the calls were made is not given here.
What was measured:
[1] = compounds altering circadian rhythm period length – cell-based, LOPAC library, luminescence reporter (AID 2774); settings: circadian reporter cells, at 7 µM, actives lie on both sides;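 further: values are relative to mean of DMSO wells on each plate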
[2] = tested on: Hepatitis C virus NS3 helicase; experiment: blockers of NS3h binding to ssDNA – biochemical, fluorescence polarization, LOPAC1280 library, primary screen (AID 687035; in the data active means inhibition above about 37%); settings: Purified HCV NS3 helicase, Cy5-dT15 ssDNA binding fluorescence polarization; stronger effect = higher value; concentration not given here
[3] = compounds altering Cy5-DNA-NS3h complex signal – biochemical, LOPAC1280, artefact control for HCV NS3 helicase inhibitor project (AID 687037); settings: Cy5-DNA-NS3h complex fluorescence interference counterscreen
[4] = viability loss with induced miR-34 in A549 – imaging, A549 dox-inducible miR-34, nuclei and caspase counts, primary screen (AID 1347080;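 active means compounds whose cell count with miR-34 switched on is under 0.7 times the count with it off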); settings: A549 miR-34 inducible, Hoechst nuclei count, 48 h
[5] = blockers of cellular phospholipid synthesis – cell-based, LOPAC library, screen 4, primary screen (AID 1347384); settings: animal cells, phospholipid biosynthesis inhibition screen; at 10 µM
[6] = galactose survival enhancers in mitochondrial complex I cybrids – cell-based, galactose medium, ATP luminescence, primary screen (AID 1645843;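 active means z-score of at least 1.8 in each of two replicates, scored against plate mean and spread of sample wells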;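 further: positive z means more ATP and so rescue of galactose-driven cybrid death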); settings: complex I mutant cybrid cells, 72 h, stronger effect = higher value
[7] = P. berghei load reduction in hepatocytes – cell-based, HepG2, luciferase luminescence, HepG2 viability, primary screen (AID 624349; in the data active means parasite load remaining mostly below about 12%, no sharp cut-off; inactive means mostly above about 10%;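 further: 100% = mean of DMSO negative control wells on the same plate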); settings: P. berghei liver stage in HepG2, luciferase luminescence, concentration not given here; parasite load remaining: stronger effect = lower value; viability: measured here: HepG2 viability without parasites
[8] = stronger effect = lower value, cell number ratio, induced over uninduced
[9] = measured here: relative caspase fold change +Dox/-Dox
[10] = measured here: total cells with miR-34 induction, stronger effect = lower value
[11] = measured here: total cells without miR-34 induction

Row | Compound | period change [1] | inhibition [2] | fluorescence ratio (interference) [3] | fold change [4, 8] | fold change [4, 9] | cell count [4, 10] | cell count [4, 11] | outcome [5] | z-score [6] | parasite load remaining [7] | viability [7] [%]
1 | Cn1c(=O)c2[nH]c(-c3ccc(S(=O)(=O)O)cc3)nc2n(C)c1=O | -0.005 h (inactive) | 0% (inactive) | 1 (inactive) | 1.01 (inactive) | 2.24 | 10100 | 10000 | inactive | -0.23 (inactive) |  | 
2 | O=c1cc(O)cc(/C=C/c2ccc(O)c(O)c2)o1 | -0.02 h (inactive) | -1% (inactive) | 1 (inactive) | 1.09 (inactive) | 1.07 | 9040 | 8270 | inactive | -0.475 (inactive) |  | 
3 | CCCOC(=O)c1c(-c2ccccc2)nc(CC)c(C(=O)SCC)c1CCC | -0.02 h (inactive) | -3% (inactive) | 1 (inactive) | 1.01 (inactive) | 0.935 | 9020 | 8910 | inactive | -1.19 (inactive) |  | 
4 | CCCN(CCc1ccccc1)C1CCc2c(O)cccc2C1 (stereo unspecified) | 0.095 h (inactive) | -4% (inactive) | 1 (inactive) | 0.964 (inactive) | 1.22 | 5860 | 6070 | inactive | -1.21 (inactive) |  | 
5 | O[Si](CCCN1CCCCC1)(c1ccc(F)cc1)C1CCCCC1 (stereo unspecified) | -0.3 h (inactive) | -2% (inactive) | 1 (inactive) | 0.937 (inactive) | 1.64 | 8140 | 8690 | inactive | -0.95 (inactive) |  | 
6 | NO | -0.195 h (inactive) | 1% (inactive) | 1 (inactive) | 1.15 (inactive) | 1.06 | 10000 | 8720 | inactive | 0.49 (inactive) |  | 
7 | Nn1nnc2ccccc21 | -0.155 h (inactive) | -1% (inactive) | 1 (inactive) | 1.06 (inactive) | 1.77 | 10600 | 9990 | inactive | 0.305 (inactive) |  | 
8 | N=C(N)c1ccccc1 | -0.055 h (inactive) | -2% (inactive) | 1 (inactive) | 1.03 (inactive) | 1.99 | 10800 | 10500 | inactive | 0.605 (inactive) |  | 
9 | COc1ccc(NC(=O)/C=C/c2ccc(Cl)cc2)cc1 | -0.055 h (inactive) | -2% (inactive) | 1 (inactive) | 1.13 (inactive) | 0.89 | 7420 | 6550 | inactive | 0.42 (inactive) |  | 
10 | C=C[C@H]1CN2CCC1C[C@H]2[C@H](O)c1ccnc2ccc(OC)cc12 (stereo partly specified) | -0.145 h (inactive) | -2% (inactive) | 1 (inactive) | 1.04 (inactive) | 1.02 | 8290 | 8000 | inactive | -1.04 (inactive) |  | 
11 | NC1C=CC=C(C(=O)O)C1 (stereo unspecified) | 0.115 h (inactive) | 0% (inactive) | 1 (inactive) | 1.08 (inactive) | 2.16 | 9940 | 9200 | inactive | 0.355 (inactive) |  | 
12 | CC1=C(C(=O)O)N2C(=O)[C@@H](NC(=O)C(N)C3=CCC=CC3)[C@H]2SC1 (stereo partly specified) | -0.045 h (inactive) | 0% (inactive) | 1 (inactive) | 1.02 (inactive) | 1.79 | 10500 | 10300 | inactive | -0.29 (inactive) |  | 
13 | OC[C@H]1O[C@@H](n2cnc3cncnc32)[C@H](O)[C@@H]1O | 0.1 h (inactive) | -4% (inactive) | 1 (inactive) | 1.03 (inactive) | 1.29 | 10800 | 10600 | inactive | -0.28 (inactive) |  | 
14 | O=c1[nH]ccc2c(O)cccc12 | 0.03 h (inactive) | -3% (inactive) | 0.9 (inactive) | 1.09 (inactive) | 1.24 | 10100 | 9200 | inactive | 0.02 (inactive) |  | 
15 | CC(=O)N[C@H](C(=O)O)C(C)(C)SN=O | 0.185 h (inactive) | -4% (inactive) | 1 (inactive) | 1.07 (inactive) | 1.19 | 11100 | 10400 | inactive | -0.22 (inactive) |  | 
16 | O=C(O)Cc1ccc(O)c(O)c1 | -0.08 h (inactive) | -1% (inactive) | 1 (inactive) | 0.965 (inactive) | 1.22 | 9890 | 10200 | inactive | -0.87 (inactive) |  | 
17 | O=[N+]([O-])c1ccc(CNc2nc(NCc3cccc(C(F)(F)F)c3)nc3nc[nH]c23)cc1 |  |  |  | 1.02 (inactive) | 2.13 | 7880 | 7740 | inactive | -0.05 (inactive) | 41.7% (inactive) | 142

Row | Compound | period change [1] | inhibition [2] | fluorescence ratio (interference) [3] | fold change [4, 8] | fold change [4, 9] | cell count [4, 10] | cell count [4, 11] | outcome [5] | z-score [6] | parasite load remaining [7] | viability [7] [%]
18 | Nc1ccc(CCNc2ncnc3c2ncn3C2OC(CO)C(O)C2O)cc1 (stereo unspecified) | 0.215 h (inactive) | -1% (inactive) | 1 (inactive) | 1.01 (inactive) | 1.75 | 10600 | 10500 | inactive | 0.795 (inactive) |  | 
19 | CSc1nc(N)c2ncn([C@@H]3O[C@H](COP(=O)(O)OP(=O)(O)O)[C@H](O)C3O)c2n1 (stereo partly specified) | -0.26 h (inactive) | 33% (inactive) | 0.9 (inactive) | 1.03 (inactive) | 1.82 | 11000 | 10800 | inactive | 0.32 (inactive) |  | 
20 | C=CC1(C)CC(=O)C2(O)C(C)(O1)C(OC(C)=O)C(O)C1C(C)(C)CCC(O)C12C (stereo unspecified) | 0.345 h (inactive) | 0% (inactive) | 1.1 (inactive) | 0.994 (inactive) | 1.26 | 9840 | 9900 | inactive | -0.035 (inactive) |  | 
21 | Nc1cc(Cl)c(NC2=NCCN2)c(Cl)c1 | 0.07 h (inactive) | -4% (inactive) | 0.9 (inactive) | 1.02 (inactive) | 1.68 | 11100 | 10900 | inactive | 0.705 (inactive) |  | 
22 | O=c1[nH]c(=O)c2nc3ccccc3nc2[nH]1 | -0.07 h (inactive) | -1% (inactive) | 1 (inactive) | 1.04 (inactive) | 1.29 | 8690 | 8380 | inactive | 0.695 (inactive) |  | 
23 | CCN(c1nc(N)c(C(=O)N=C(N)N)nc1Cl)C(C)C | -0.06 h (inactive) | -2% (inactive) | 1 (inactive) | 1.19 (inactive) | 1.19 | 5200 | 4360 | inactive | -1.38 (inactive) |  | 
24 | CCCCCCC/C=C\CCCCCCCCC(=O)O | 0.02 h (inactive) | -4% (inactive) | 0.9 (inactive) | 1.08 (inactive) | 0.494 | 10900 | 10100 | inactive | 0.87 (inactive) |  | 
25 | CC(C)C[C@H](NC(=O)[C@H](O)[C@H](N)Cc1ccccc1)C(=O)O | -0.01 h (inactive) | -2% (inactive) | 1 (inactive) | 1.02 (inactive) | 0.988 | 10100 | 9920 | inactive | 0.245 (inactive) |  | 
26 | Oc1ccc(C2CNCc3sccc32)cc1O (stereo unspecified) | 0.045 h (inactive) | 5% (inactive) | 1 (inactive) | 0.942 (inactive) | 1.38 | 10000 | 10600 | inactive | -1.29 (inactive) |  | 
27 | CNc1ncnc2c1ncn2[C@@H]1O[C@H](CO)[C@H](O)C1O (stereo partly specified) | -0.015 h (inactive) | -2% (inactive) | 1 (inactive) | 1.08 (inactive) | 1.05 | 10300 | 9460 | inactive | 0.765 (inactive) |  | 
28 | Cc1nc(N=Nc2ccc(C(=O)O)cc2)c(COP(=O)(O)O)c(C=O)c1O | -0.16 h (inactive) | 43% (active) | 1 (inactive) | 1.04 (inactive) | 0.656 | 10100 | 9680 | inactive | 0.49 (inactive) |  | 
29 | [Li+] | -0.09 h (inactive) | -1% (inactive) | 1 (inactive) | 0.887 (inactive) | 0.586 | 9680 | 10900 | inactive | -0.05 (inactive) |  | 
30 | C=CCN1CCc2c(cc(O)c(O)c2Br)[C@@H](c2ccccc2)C1 | 0.175 h (inactive) | -2% (inactive) | 1 (inactive) | 1.09 (inactive) | 2.06 | 5920 | 5430 | inactive | -1.42 (inactive) |  | 
31 | O=C(Nc1cccc(C(=O)Nc2ccc(S(=O)(=O)O)c3cc(S(=O)(=O)O)cc(S(=O)(=O)O)c23)c1)Nc1cccc(C(=O)Nc2ccc(S(=O)(=O)O)c3cc(S(=O)(=O)O)cc(S(=O)(=O)O)c23)c1 | -0.03 h (inactive) | 91% (active) | 1.1 (inactive) | 1.05 (inactive) | 0.567 | 9650 | 9220 | inactive | 0.865 (inactive) |  | 
32 | N#Cc1cc([N+](=O)[O-])c2sc(C(N)=O)[n+]([O-])c2c1 |  | -4% (inactive) | 1 (inactive) | 1.08 (inactive) | 1.61 | 7220 | 6660 | inactive | -1.46 (inactive) | 32.2% (inactive) | 76.2
33 | COc1ccccc1N1CCN(CCN(C(=O)c2ccc(F)cc2)c2ccccn2)CC1 | 0.22 h (inactive) | -4% (inactive) | 0.9 (inactive) | 1.08 (inactive) | 1.52 | 10200 | 9450 | inactive | -0.25 (inactive) |  | 
34 | COc1ccc2c(c1)CCC1C2CC[C@@]2(C)C1CC[C@@H]2NCCCCCCN1C(=O)C=CC1=O (stereo partly specified) | -0.255 h (inactive) | 5% (inactive) | 0.8 (active) | 1.05 (inactive) | 1.05 | 9380 | 8930 | inactive | 0.035 (inactive) |  | 
